According to paper PMC4336329 (PLoS ONE, 2015):
Out of some 310,000 compounds screened, about 14,000 (4.5%) showed an effect of 50% or more. The effect is printed as a negative number. The entries come from a sample that favours strong results as a whole.

Biological target: human ether-à-go-go-related gene (hERG) potassium channel (human, UniProt Q12809)
Test: primary screen, population patch clamp on CHO cells stably expressing hERG; higher = less effect of the substance
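Note: peak tail current of the secondary pulse compared with the same well before compound.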

Chain of human ether-à-go-go-related gene (hERG) potassium channel (Q12809 whole entry, looked up): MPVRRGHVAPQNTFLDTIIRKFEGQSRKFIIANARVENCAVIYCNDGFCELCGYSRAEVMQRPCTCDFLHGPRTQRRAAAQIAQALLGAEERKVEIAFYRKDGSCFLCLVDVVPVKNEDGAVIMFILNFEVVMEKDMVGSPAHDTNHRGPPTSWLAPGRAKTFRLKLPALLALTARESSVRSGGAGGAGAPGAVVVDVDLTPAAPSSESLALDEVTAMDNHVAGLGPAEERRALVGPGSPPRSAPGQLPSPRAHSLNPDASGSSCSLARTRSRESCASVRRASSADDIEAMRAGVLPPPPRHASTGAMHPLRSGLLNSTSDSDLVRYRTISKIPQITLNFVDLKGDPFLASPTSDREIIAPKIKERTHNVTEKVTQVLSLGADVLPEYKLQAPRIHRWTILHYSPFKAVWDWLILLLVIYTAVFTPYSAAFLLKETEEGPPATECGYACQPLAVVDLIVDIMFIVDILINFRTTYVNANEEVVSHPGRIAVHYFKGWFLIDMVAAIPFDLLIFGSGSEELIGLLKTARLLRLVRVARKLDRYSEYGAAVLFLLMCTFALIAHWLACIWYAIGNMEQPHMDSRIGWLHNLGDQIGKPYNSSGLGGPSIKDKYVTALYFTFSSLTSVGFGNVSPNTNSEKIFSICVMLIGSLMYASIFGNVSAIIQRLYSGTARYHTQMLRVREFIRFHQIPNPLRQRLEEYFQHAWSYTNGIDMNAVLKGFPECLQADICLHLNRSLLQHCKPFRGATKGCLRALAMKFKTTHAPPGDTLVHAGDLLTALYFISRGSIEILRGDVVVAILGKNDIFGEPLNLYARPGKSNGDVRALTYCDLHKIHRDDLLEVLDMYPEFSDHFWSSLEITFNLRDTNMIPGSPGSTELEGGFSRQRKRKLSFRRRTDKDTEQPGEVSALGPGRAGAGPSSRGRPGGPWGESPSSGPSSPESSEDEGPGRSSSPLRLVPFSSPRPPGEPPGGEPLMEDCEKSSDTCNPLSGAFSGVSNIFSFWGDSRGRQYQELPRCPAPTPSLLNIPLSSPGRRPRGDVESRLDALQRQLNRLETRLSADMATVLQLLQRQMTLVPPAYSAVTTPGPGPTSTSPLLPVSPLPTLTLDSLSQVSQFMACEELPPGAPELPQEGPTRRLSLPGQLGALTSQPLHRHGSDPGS

Row | SMILES | hERG current change (%, negative = inhibition) at 10uM [%]
1 | COc1cc(CNCCCN2CCOCC2)c(Br)cc1OCC(=O)Nc1ccccc1C | -15.3
2 | COC(=O)C1=C(C)N=C2SCCC(=O)N2C1/C=C/c1ccccc1 (stereo not shown) | -16.8
3 | Clc1ccc(-c2nnc(SCc3cn4ccsc4n3)n2CC2CCCO2)cc1 (stereo not shown) | -29.2
4 | CCN(CC)CC(O)c1ccc(C2CCCC2)cc1.Cl (stereo not shown) | -63
5 | COc1ccccc1CNC(=O)COC(=O)c1ccc(Cl)c(N)c1 | 21.8
6 | COc1ccc(OC)c(/C=C/C(=O)N(C)CC(=O)Nc2cc(C)ccc2C)c1 | -15.1
7 | CN(C)CCCNc1ccc(S(N)(=O)=O)cc1[N+](=O)[O-] | -13.1
8 | CN(C)S(=O)(=O)c1ccc(Cl)c(NC(=O)CN2CCCC2)c1 | 11.5
9 | CC1CN(CCOc2ccc(Cl)c(Cl)c2)CC(C)O1.O=C(O)C(=O)O (stereo not shown) | -5.18
10 | COCCCNC(=O)c1ccc(CS(=O)(=O)c2ccc(OC)cc2)o1 | 5.86
11 | C=CCN(CC=C)C(=S)NC(=O)c1ccc(OC)c(Br)c1 | 5.1
12 | CC(C)=CCN1CCN(Cc2cn[nH]c2C2CCCCC2)CC1CCO (stereo not shown) | 0.0652
13 | CC(C)(C)C1CCC(=NNC(=O)c2cc3c(s2)CCCC3)CC1 (stereo not shown) | 20.1
14 | O=C(c1cccc(S(=O)(=O)N2CCOCC2)c1)N1CCN(C/C=C/c2ccccc2)CC1 | -46.3
15 | CCOc1ccc(NC(=O)CN(C)C(=O)c2cc(C)nc3ccccc23)cc1OCC | -16.2
16 | Cc1cc(C)cc(NC(=O)CSc2ccc(-c3ccccn3)nn2)c1 | 8.61
17 | CC1(C)Oc2ccc3ccc(=O)oc3c2/C(=C/NCCO)C1=O | 5.11
18 | O=S(=O)(/C=C/c1ccccc1)N1CCOCC1 | 7.65
19 | CCOC(CCn1c(SCc2ccc([N+](=O)[O-])cc2)nc2ccccc2c1=O)OCC | -39
20 | O=C(c1cccc([N+](=O)[O-])c1)N1CCN(Cc2ccccc2)CC1 | -9.31
21 | CCOC(=O)C1CCCCC12C(C#N)=C(N)Oc1n[nH]c(C)c12 (stereo not shown) | 10.1

Row | SMILES | hERG current change (%, negative = inhibition) at 10uM [%]
22 | O=C(Nc1cccc(N=Cc2cc(Br)cc(Br)c2O)c1)c1ccco1 | 3.77
23 | N#CC(CO)(Cc1ccc(OC(F)F)cc1)c1nc2ccccc2[nH]1 (stereo not shown) | -52
24 | CS(=O)(=O)N(CC(=O)N1CCN(Cc2ccc3c(c2)OCO3)CC1)c1ccc2c(c1)OCO2 | -58.9
25 | COc1ccc(SC[C@H](Cc2ccccc2)N2CC[C@@H](C(C)(C)C)CCC2=O)cc1 | 9.92
26 | O=C(c1ccc(F)cc1)C1CCN(C(=O)NCc2ccccc2)CC1 | -6.67
27 | CN(C1CCCC1)C1CCN(C(=O)CNC(=O)/C=C/c2ccc(F)cc2)CC1 | -62.6
28 | COc1cc(CNCCc2ccccc2)ccc1OCC(N)=O.Cl | -17.4
29 | Nc1nc(CSCCO)nc(Nc2ccccc2)n1 | 9.39
30 | Cc1nc2ccccc2c2oc(C(=O)N3CCN(C(=O)c4ccco4)CC3)cc12 | -46.7
31 | CCCCc1nc(N2CCNCC2)c(C#N)c2c1CSC(C)(C)C2 | -64.7
32 | Cc1csc(SCC(=O)Nc2nc(-c3ccccc3)cs2)n1 | -8.35
33 | CC(C(=O)N1CCc2ccccc21)N1CCc2ccccc2C1 (stereo not shown) | -18.9
34 | N#Cc1c(SCC(=O)Nc2nc3ccc(Br)cc3s2)sc2c(O)cc(=O)[nH]c12 | 9.27
35 | COc1ccc(Cn2c(=O)oc3ccc(C)cc32)cc1 | 1.22
36 | CCc1ccccc1NC(=O)c1ccc(CN2CCC(Cc3ccccc3)CC2)cc1 | -50.8
37 | CCN1CCN(C(=O)CN(c2ccc(F)cc2)S(=O)(=O)c2ccc(OC)c(OC)c2)CC1 | -66.8
38 | COc1ccc(/C=C(/NC(=O)c2ccccc2)C(=O)N2CCC(C)CC2)cc1 | -38.4
39 | CC(C)[C@H](Nc1ccc(C(F)(F)F)cc1[N+](=O)[O-])C(=O)O.[Cl-] | 20
40 | CC(=O)Oc1cccc(C(=O)Nc2ccccc2NC(=O)c2cccc(OC(C)=O)c2)c1 | 9.7
41 | CCn1cnc2cc(NCc3ccc(OC)cc3)ccc21 | -39.4
42 | COc1cc(Cl)c(C)cc1NC(=O)CSc1nnc(-c2ccccn2)n1Cc1ccco1 | -29.5

Row | SMILES | hERG current change (%, negative = inhibition) at 10uM [%]
43 | Cc1cc(C)c2c(N)c(S(=O)(=O)Cc3ccccc3)sc2n1 | -33.3
44 | O=C1N=C(N2CCCC2)S/C1=C\c1cn[nH]c1-c1ccccc1 | -4.48
45 | CN1CCN(CCC(=O)N/N=C/c2cc3c(cc2[N+](=O)[O-])OCO3)CC1 | 9.64
46 | Cc1sc2nc(CN3CCN(c4ccc(O)cc4)CC3)[nH]c(=O)c2c1C | 14.4
47 | COC(=O)c1cccc(NC(=O)CSc2nnc(C)n2C)c1 | 26
48 | Cn1c(O)c(C=NC2C(=O)C3(C)CCC2C3(C)C)c(=O)n(C)c1=O (stereo not shown) | -0.548
49 | O.O=C(O)c1cc(=O)c2c(Cl)cc(Cl)cc2[nH]1 | -51.9
50 | CCN(CC)CCn1c2ccc(F)cc2c2nc(C)sc21.Cl | -54.3
51 | CC(C)Cc1oc(C(=O)O)cc1CN.Cl | -4.32
52 | NC1=NC(=O)C(CC(=O)c2ccc(Cl)cc2)S1 (stereo not shown) | 1.23
53 | COc1ccc(C2NC(=O)NC(C)=C2C(=O)OCC2CCCCC2)cc1OC (stereo not shown) | -2.11
54 | O=C(COC(=O)C1CCN(C(=O)c2ccc(Cl)cc2)CC1)NC1CCS(=O)(=O)C1 (stereo not shown) | 26.9
55 | CC(C(=O)N1CCN(c2ccc([N+](=O)[O-])cc2)CC1)N1C(=O)C2CC=CCC2C1=O (stereo not shown) | -72.2
56 | CCOC(=O)CCCn1ncn2c(cc3occc32)c1=O | -0.3
57 | O=C(CCOc1ccccc1)Nc1ccnn1C1CCN(CCc2ccccc2)CC1 | -65.1
58 | Cc1ccc(C)c2c(N)c3c(nc12)CCCCC3.O=C(O)c1cncc(Br)c1 | -88.4
59 | O=C1CC(c2ccccc2)CN1C(=O)c1cncc(Br)c1 (stereo not shown) | 5.75
60 | CC(C)NC(=S)N/N=C1\CCCCc2ccccc21 | -21.1
61 | CN(C(=O)c1ccc(OC2CCN(CCc3ccccc3)CC2)cc1)C1CCOC1 (stereo not shown) | -25.3
